According to PubChem BioAssay AID1159580 (chemical genetic matrix, 2015):
Screen size: about 5,500 compounds; about 2,000 (36%) were called active. Roughly 18% stayed inconclusive and do not appear here. Rule as the data show it: active = normalized growth mostly below about 0.91 (no sharp cut-off); inconclusive = no clear call, values can overlap the other calls; inactive = mostly above about 0.92. Some of the results follow.

Assay: chemical genetic growth profiling, strain panel (AID 1159580);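 also: tested at 20 µM; growth read once vehicle control cultures reached saturation at 30 °C; 1 = growth at the plate median or of vehicle wells; lower values mean less growth of the strain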
Details: S. cerevisiae deletion strains, growth OD

Measured: normalized growth

C[C@]12CCC3C(CC[C@H]4CC(=O)CC[C@]34C)C1CCC2=O (stereo partly specified)
inactive: locus YJR066W, strain TOR1, hits give low values 0.881 | locus YKL009W, strain mrt4, hits give low values 0.906 | locus YKL068W, hits give low values 0.989 | locus YKL085W, strain MDH1 (second series), hits give low values 0.97 | locus YKL085W, strain MDH1, hits give low values 0.97 | locus YKL160W, strain elf1, hits give low values 0.95 | locus YKL190W, strain CNB1, hits give low values 0.98 | locus YKR026C, strain gcn3, hits give low values 1.02 | locus YKR091W, strain srl3, hits give low values 1.03 | locus YLL001W, strain dnm1, hits give low values 0.942 | locus YLL041C, strain sdh2, hits give low values 1.01 | locus YLR058C, strain SHM2, hits give low values 0.958 | locus YLR102C, strain apc9, hits give low values 0.992 | locus YLR113W, strain HOG1, hits give low values 0.923 | locus YLR258W, strain gsy2, hits give low values 0.92 | locus YLR268W, strain sec22, hits give low values 0.927 | locus YLR330W, strain CHS5, hits give low values 0.95 | locus YLR342W, strain FKS1, hits give low values 0.912 | locus YLR357W, strain rsc2, hits give low values 1.08 | locus YLR370C, strain arc18, hits give low values 0.972 | locus YLR371W, strain rom2, hits give low values 0.956 | locus YLR384C, strain iki3, hits give low values 1.04 | locus YML016C, strain PPZ1, hits give low values 0.988 | locus YML124C, strain tub3, hits give low values 0.996 | locus YMR078C, strain ctf18, hits give low values 0.966 | locus YMR125W, strain sto1, hits give low values 1.02 | locus YMR129W, hits give low values 0.929 | locus YMR231W, strain pep5, hits give low values 0.99 | locus YMR307W, strain GAS1, hits give low values 0.771 | locus YNL067W, strain RPL9B, hits give low values 0.985 | locus YNL183C, strain NPR1, hits give low values 0.876 | locus YNL209W, strain ssb2, hits give low values 0.991 | locus YNL233W, strain BNI4, hits give low values 0.902 | locus YNL248C, strain rpa49, hits give low values 0.908 | locus YNL322C, strain KRE1 (second series), hits give low values 0.977 | locus YNL322C, strain KRE1, hits give low values 0.99 | locus YNR049C, strain mso1, hits give low values 1.02 | locus YOL012C, strain htz1 1.71 | locus YOL147C, strain pex11, hits give low values 0.975 | locus YOR061W, strain CKA2, hits give low values 0.923 | locus YOR069W, strain VPS5, hits give low values 1 | locus YOR070C, strain gyp1, hits give low values 0.946 | locus YOR080W, strain dia2, hits give low values 1.02 | locus YOR083W, strain WHI5, hits give low values 0.904 | locus YOR136W, strain idh2, hits give low values 0.994 | locus YOR144C, strain elg1, hits give low values 0.954 | locus YOR231W, strain MKK1, hits give low values 0.901 | locus YOR265W, strain rbl2, hits give low values 0.997 | locus YOR290C, strain snf2, hits give low values 0.932 | locus YOR316C, strain cot1, hits give low values 0.981 | locus YPL106C, strain sse1, hits give low values 1.14 | locus YPL240C, strain hsp82, hits give low values 0.936 | locus YPL256C, strain CLN2, hits give low values 0.887 | locus YPR119W, strain clb2, hits give low values 1.01 | locus YPR141C, strain kar3, hits give low values 1 | locus YPR167C, strain met16, hits give low values 0.921 | strain wtn01, hits give low values 0.944
active: locus YKR001C, strain vps1, hits give low values 0.86 | locus YLL026W, hits give low values 0.928 | locus YLR027C, strain aat2, hits give low values 0.875 | locus YLR039C, strain RIC1, hits give low values 0.504 | locus YLR221C, strain rsa3, hits give low values 0.796 | locus YLR262C, strain YPT6 (second series), hits give low values 0.471 | locus YLR262C, strain YPT6, hits give low values 0.487 | locus YLR320W, strain mms22, hits give low values 0.595 | locus YLR342W, strain FKS1 (second series), hits give low values 0.718 | locus YLR418C, strain cdc73, hits give low values 0.701 | locus YML032C, strain rad52, hits give low values 0.82 | locus YML120C, strain ndi1, hits give low values 0.853 | locus YMR058W, strain fet3, hits give low values 0.872 | locus YMR205C, strain PFK2, hits give low values 0.726 | locus YMR223W, strain ubp8, hits give low values 0.864 | locus YNL071W, strain lat1, hits give low values 0.563 | locus YNL250W, strain rad50, hits give low values 0.894 | locus YNL271C, strain bni1, hits give low values 0.893 | locus YNL298W, strain CLA4, hits give low values 0.821 | locus YNL307C, strain MCK1, hits give low values 0.723 | locus YNR052C, strain pop2, hits give low values 0.648 | locus YOL006C, strain TOP1, hits give low values 0.529 | locus YOR001W, strain rrp6, hits give low values 0.833 | locus YOR106W, strain vam3, hits give low values 0.766 | locus YOR184W, strain ser1, hits give low values 0.658 | locus YOR270C, strain vph1, hits give low values 0.634 | locus YPL051W, strain arl3, hits give low values 0.865 | locus YPL078C, strain atp4, hits give low values 0.886 | locus YPR163C, strain tif3, hits give low values 0.884
